Measured values: PubChem BioAssay AID720619 (Broad Institute, 2013)
Results filed as inconclusive are left out. Activity calls are given as the source filed them.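 The calls were made as follows: active = toxic at all three exposure times, half-maximal drop reached within twice the top dose; inconclusive = exposure times disagree, or curves are weak, flat or poorly fitted; inactive = inactive at every exposure time.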

Test: viability loss in HT-29 adenocarcinoma cells – cell-based, Alamar Blue fluorescence, several timepoints, dry powder, mechanism study for HRAS target identification, late-stage follow-up (AID 720619)
Details: HT-29 viability
[1] = 48 h, at 35 µM (top of the series)

| Compound | activity, lower = more toxic [1] | activity, lower = more toxic (8 h treatment, at 35 µM) |
| --- | --- | --- |
| Cc1onc(C(=O)N2CCN(C(c3ccncc3)c3ccncc3)CC2)c1[N+](=O)[O-] | 7.85% (inactive) | -3.11% |
| CCC(=O)N(c1ccc(OC)c(Cl)c1)C(C(=O)NCCc1ccccc1)c1cccs1 (centres undefined) | 32.2% (inactive) | 5.18% |
